TTR transcr act = TTR transcription activators in neuroblastoma reporter cells, primary screen, cell-based, luminescence, SH-SY5Y, TTR promoter Gaussia luciferase; 100% = recombinant luciferase protein wells; activation, % at 16.7 µM; hit rate 1.3% among 92,000; AID 1117267, 2014;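 active = activation above the mean of all tested compounds plus 3 SD, cut at about 9.5% in these data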;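 also: cells exposed to compounds for one day before reading; 0% = median of all test compound wells on the plate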
TTR inh HuH7 = TTR promoter reporter inhibitors in hepatoma cells, counter-screen for TTR transcription activator project, cell-based, luminescence, HuH7 hepatoma; HuH7 TTR promoter-Gaussia luciferase reporter; inhibition, % at 16.7 µM; AID 1117279, 2014; shares compounds with TTR transcr act; hit rate 4% among 1,100;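 active = average inhibition above the solvent-only control wells' mean plus 3 SD, cut at about 15% in these data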;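 also: 0% = cells with DMSO only and 100% = cells with inhibitor control FD; inhibitors lower well luminescence so higher value means more inhibition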
TTR up confirm = TTR transcription activators, retest, confirmation, cell-based, luminescence, SH-SY5Y, triplicate; shares compounds with TTR transcr act; SHSY5Y TTR promoter Gaussia luciferase; 100% = purified Lucia enzyme wells, no cells; activation, % at 16.7 µM; 1,100 tested, under 10 active;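 active = mean activation above a set limit taken from the earlier primary screen, cut at about 11% in these data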;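 also: 0% = DMSO-treated cells and 100% = recombinant Lucia luciferase without cells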
* hit, by the source's call. Only a selection was taken, and hits are over-represented in it overall.

SMILES | TTR transcr act | others
O=C(NCc1ccccc1)O[C@H]1CC[C@@]23CCCN2C(=O)CCC[C@H]3C1 | -1
CCOC(=O)[C@]12CCCC=C1N(CCCOC)C(=O)[C@@H]2CC(=O)N1CCSCC1 | 0
COC(=O)[C@@]1(OC(C)=O)CC(OC(C)=O)[C@H](OC(C)=O)[C@H](OC(C)=O)C1Br (stereo partly specified) | 1
C[C@H]1CCC[C@@H](O)CC(=O)c2c(O)cc(O)cc2CC(=O)O1 | -2
Brc1ccc(N2O[C@H]3C=C[C@@H]2C3)nc1 | 0
CCOC(=O)[C@@]12CCC3=C1N(CCC3)C(=O)[C@H](CC(=O)NCc1cccc(C(F)(F)F)c1)C2 | 0
Cc1c(Cl)cccc1NC(=S)NC(=O)c1ccccc1 | 9
Cc1cccc(NC(=S)N2CCN(c3ccccn3)CC2)c1 | 4
Cc1ccccc1CN1[C@@H](C)[C@H](c2ccccc2)Oc2cccc(N3CCCC3)c2S1(=O)=O | -1
CCC(C)(C)NC(=O)C(c1ccccc1F)N(Cc1ccco1)C(=O)Cn1nnc2ccccc21 (stereo unspecified) | 6
CC1(C)C=C2C(N(Cc3ccc4c(c3)OCO4)C(=N)N2C(=O)OCc2ccccc2)n2c(=O)n(-c3ccccc3)c(=O)n21 (stereo unspecified) | 1
COc1ccc(CC(=O)NC2CCCCN(Cc3ccc(Cl)cc3)C2=O)cc1OC (stereo unspecified) | 0
CCOc1ccc(CCNC(=O)Cc2ccccc2)cc1OCC | 1
CC(C)(C)c1csc(CS(=O)(=O)c2ccccn2)n1 | 0
CCOC(=O)[C@H]1[C@H]2COc3ccccc3[C@@H]2N2C(=O)c3cc(Cl)ccc3NC(=O)[C@@]12C | 3
C[C@@H]1COc2cc(Br)ccc2S(=O)(=O)N1Cc1cn(CCC2OCCO2)nn1 | 1
O=C(O)CCN1C(=O)/C(=C/c2ccc(F)cc2F)SC1=S | -1
COC(=O)[C@]12C[C@H](CC(=O)NCc3ccc(OC)c(OC)c3)C(=O)N(Cc3ccc(Cl)cc3Cl)C1=C[C@H](C1CCCC1)O[C@@H]2C | 0
C[C@@H]1CN([C@H](C)CO)C(=O)CCCn2cc(nn2)CO[C@H]1CN(C)S(=O)(=O)c1ccc(Oc2ccccc2)cc1 | 17* | TTR inh HuH7=-5;TTR up confirm=-1
Cc1ccc(CNC(=O)c2ccc(N3CCC4(CC3)CC(c3ccccc3)=NO4)c(NC(=O)c3ccco3)c2)cc1 | -1
O=C(NCc1ccccc1Cl)O[C@H]1CC[C@@]23CCCN2C(=O)CCC[C@H]3C1 | 0
CCC(C)CCN1C(N(C)C)=NC[C@@H]1CC(C)C (stereo partly specified) | 12* | TTR inh HuH7=-3;TTR up confirm=-1
CN1CCN(C(=S)Nc2ccc(S(N)(=O)=O)cc2)CC1 | 11* | TTR inh HuH7=-9;TTR up confirm=0
COCCN(CC(=O)NCC1CCCO1)C(=O)CCC(=O)Nc1cc(C)ccn1 (stereo unspecified) | 0
C[C@H]1[C@H](c2ccccc2)Oc2cccc(NCCc3ccccc3)c2S(=O)(=O)N1Cc1cccc(Cl)c1 | 1
SMILES | TTR transcr act | others
O=C(CSc1nc2ccccc2s1)Nc1ccc2c(c1)OCO2 | 2
OCCCNc1ncnc2[nH]ncc12 | 4
CN1C2=N[C@@H](c3cccc(C(F)(F)F)c3)CC(=O)N2/C(=C\c2ccccc2)[C@H]1c1ccccc1 | -2
CCc1cc(=O)oc2c(C)c(OCC(=O)NCCCN3CCOCC3)ccc12 | 6
CC(=O)c1cc(-c2ccc(-c3cc(C(=O)O)c4ccccc4n3)cc2)c(=O)n2c1CCC2 | 2
O=C(OCC#CCSc1nnc(-c2cccc3ccccc23)o1)c1ccc(OC(F)F)cc1 | 0
CCCCc1cc(=O)oc2cc(OCC(=O)NCCN3CCOCC3)c(Cl)cc12 | 11* | TTR inh HuH7=-25;TTR up confirm=2
O=C(OCC#CCSc1nnc(-c2cccc3ccccc23)o1)C1CCC1 | 3
O=C(NCCN1CCOCC1)c1c[nH]c2ccc(S(=O)(=O)N3CCOCC3)cc2c1=O | 0
COc1cccc(C2C(C#N)=C(N)Oc3cc(C)n(Cc4ccccn4)c(=O)c32)c1OC (stereo unspecified) | 4
COc1cccc(Cn2cc(COC(=O)N3CCOCC3)nn2)c1 | 0
COc1cc(C(=O)OCC(=O)NCc2ccc(F)cc2)cc(NC(=O)c2cccs2)c1OC | -2
O=C(c1ccco1)N1CCN(C(c2ccc(F)cc2)c2nnnn2CC2CCCO2)CC1 (stereo unspecified) | 11* | TTR inh HuH7=-6;TTR up confirm=0
CCOC(=O)c1ccc(NC(=O)Nc2ccc3c4c(cccc24)C(=O)N3CC)cc1 | -2
Cc1cc(C)cc(-c2c(C(=O)c3ccc(Br)cc3)[nH]c(N)c2C(=O)NCc2ccc(Cl)cc2)c1 | -1
Cc1cc(C)n2nc(C(=O)OCC(=O)c3ccccc3)nc2n1 | 0
Clc1cccc(-c2nc3ccc(Br)cn3c2Cc2ccccc2)c1 | -1
N#Cc1cccc(NC(=O)O[C@@H]2CC[C@@]34CCCN3C(=O)CCC[C@H]4C2)c1 | 2
Cc1ccc(NS(=O)(=O)c2ccc(C(=O)NCCN3CCOCC3)cc2)cc1 | 15* | TTR inh HuH7=-10;TTR up confirm=1
CCOc1ccc(C(=O)NCc2ccccc2OC)cc1 | 15* | TTR inh HuH7=-12;TTR up confirm=0
CCOc1ccc(NC(=O)CN2CCN(CC(=O)Nc3ccccc3OC)CC2)cc1 | -2
O=C(NCCc1ccc(Cl)cc1)c1ccc(CS(=O)Cc2ccccc2Cl)o1 (stereo unspecified) | 15* | TTR inh HuH7=1;TTR up confirm=0
COc1ccc(C(=O)NCc2nnc(SCC(=O)Nc3ccc4c(c3)OCO4)o2)cc1 | 3
CCCCN1CC[C@H](C)Oc2cc(Br)ccc2S1(=O)=O | 7
CCn1c(=O)cc(N2CCN(c3cccc(C(F)(F)F)c3)CC2)[nH]c1=O | 1
SMILES | TTR transcr act | others
O=C(NC1CCCCC1)C(c1ccco1)N(Cc1cccs1)C(=O)Cn1nnc2ccccc21 (stereo unspecified) | -3
O=C(Nc1ccc2oc(-c3ccncc3)nc2c1)c1ccc(F)cc1 | -1
CCC(=O)c1ccc(OCCN2CCOCC2)cc1 | -1
Cc1ccc(C(=O)OCC(=O)NCc2cccs2)cc1 | 11* | TTR inh HuH7=-6;TTR up confirm=0
CCN(CC)C(=O)O[C@H]1CC[C@@]23CCCN2C(=O)CCC[C@H]3[C@H]1C | 1
CC(O)CCC(=O)NNC1CC(=O)N(c2ccccc2)C1=O (stereo unspecified) | 3
COc1ccc(-n2c(C)cc(C(=O)COC(=O)c3cc(NC(=O)c4cccs4)c(OC)c(OC)c3)c2C)cc1 | 9.8* | TTR inh HuH7=-12;TTR up confirm=0
COc1ccc(N2CCN(C(=O)c3ccncc3)CC2)cc1 | -1
Cc1ccc(/C=C/C2=NN(Cc3ccc(Cl)c(Cl)c3)C(=O)CC2)cc1 | 13* | TTR inh HuH7=7;TTR up confirm=0
CCOc1ccc(NS(=O)(=O)c2ccc3[nH]c(=O)oc3c2)cc1 | 2
COc1ccc2[nH]c3c(c2c1)CCN[C@]31C(=O)N(Cc2ccccc2)c2ccccc21 | 1
O=C(NC1CCCC1)c1ccc(CS(=O)Cc2ccccc2Cl)o1 (stereo unspecified) | 2
COc1ccc([C@@]23CCN=C2c2[nH]c4ccccc4c2CCN3)c(N)c1 | -1
CCCCCCCCN1C(=O)[C@@H](CC(=O)NCC2CCCCC2)C[C@@]2(C(=O)OC)C1=C[C@H](C(C)C)O[C@@H]2C1CC1 | 1
Cc1ccc(CN2C(=O)N/C(=C\c3ccc(-c4ccc(C(=O)O)cc4C)o3)C2=O)cc1 | 11* | TTR inh HuH7=-18;TTR up confirm=0
OC(c1ccccc1)(c1ccccc1)c1nccn1-c1ccccc1 | -1

Compound activity (PubChem BioAssay)
